Source: PubChem BioAssay (National Center for Advancing Translational Sciences (NCATS))
This is a sample that favours compounds with a hit; in the whole collection about 7% have one here.
PI5P4Ka inh: qHTS for Inhibitors of phosphatidylinositol 5-phosphate 4-kinase (PI5P4K); AID 652105, 2013; hit rate 1.2% among 330,000; max response, %; PI5P4Kalpha enzyme, ADP-Glo luminescence, 60 min; active compounds read low; Phosphatidylinositol 5-phosphate 4-kinase type-2 alpha (Homo sapiens), P48426; active = max response of -50% or lower; inconclusive = between -30% and -50%; inactive = -30% or higher; note: value at the top dose of about 77 µM; % is set by controls: 0 for no effect and ±100 for the full control effect
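PI5P4Kalpha ADP-Glo assay; 5 microM ATP final; 60 min RT reaction; HEPES pH 7.4/EGTA/CHAPS, 5% DMSO; controls lacking substrate or enzyme; luminescent end-point.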
BAZ2B inh: qHTS Assay for Inhibitors of BAZ2B. AID 504333, 2011. Potency, µM (highest dose often 114 µM), for the others: at the top dose activity change, negative = inhibition, most hits filed as inhibitors. AlphaScreen BAZ2B-H3K14Ac peptide displacement. Bromodomain adjacent to zinc finger domain protein 2B (Homo sapiens), Q9UIF8. hit rate 4.4% among 360,000; note: potency is the fitted concentration of half-maximal effect; % is set by controls: 0 for no effect and ±100 for the full control effect; nearly all actives have a fitted effect of over 60% in size
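Compounds, titrated to a top concentration of 110 uM, were incubated 30 min at room temperature with preformed BAZ2B/acetyl-K14 H3 peptide complex (50 nM each). Proximity signal was measured by AlphaScreen after 20 min with beads.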
GCN5L2 inh: qHTS Assay for Inhibitors of GCN5L2; Potency, µM (doses to about 58.9 µM), without a hit: at the highest dose activity change, negative = inhibition, most hits filed as inhibitors; GCN5L2 HAT assay, ThioGlo1 CoA-SH fluorescence; Histone acetyltransferase KAT2A (Homo sapiens), Q92830; hit rate 0.21% among 390,000; note: potency is the fitted concentration of half-maximal effect; % is set by controls: 0 for no effect and ±100 for the full control effect
Target sequence (Q92830 whole entry, looked up): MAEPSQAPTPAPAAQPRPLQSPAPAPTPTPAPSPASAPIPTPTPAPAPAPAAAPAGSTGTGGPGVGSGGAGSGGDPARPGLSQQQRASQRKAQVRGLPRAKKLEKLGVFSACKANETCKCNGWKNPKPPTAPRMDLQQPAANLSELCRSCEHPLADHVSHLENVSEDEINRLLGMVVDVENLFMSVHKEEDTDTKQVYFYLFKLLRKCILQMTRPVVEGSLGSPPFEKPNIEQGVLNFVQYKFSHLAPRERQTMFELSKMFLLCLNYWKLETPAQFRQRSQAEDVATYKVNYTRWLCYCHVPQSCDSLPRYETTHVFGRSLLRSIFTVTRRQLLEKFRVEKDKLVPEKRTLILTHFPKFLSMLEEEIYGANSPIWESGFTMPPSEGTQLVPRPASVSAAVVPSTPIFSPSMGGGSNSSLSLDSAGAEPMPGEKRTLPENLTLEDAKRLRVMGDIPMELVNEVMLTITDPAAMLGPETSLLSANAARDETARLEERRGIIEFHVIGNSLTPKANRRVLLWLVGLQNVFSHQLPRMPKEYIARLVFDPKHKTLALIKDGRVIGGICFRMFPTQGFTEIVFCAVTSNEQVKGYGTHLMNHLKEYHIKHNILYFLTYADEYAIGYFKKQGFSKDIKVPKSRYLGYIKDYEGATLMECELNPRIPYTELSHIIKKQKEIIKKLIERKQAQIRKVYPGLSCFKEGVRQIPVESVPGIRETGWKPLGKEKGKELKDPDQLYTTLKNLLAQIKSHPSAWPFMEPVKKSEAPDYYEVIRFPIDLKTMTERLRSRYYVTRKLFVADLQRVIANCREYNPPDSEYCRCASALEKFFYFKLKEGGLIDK
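ThioGlo1-coupled HAT assay: 20nM GCN5L2, 70uM acetyl-CoA, 75uM H3(1-25) peptide, pH 7.5. Fluorescence read at 340/540nm at start and after 20 min at room temperature.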
JMJD2A Tudor inh: qHTS Assay for Inhibitors of JMJD2A-Tudor Domain. Lysine-specific demethylase 4A (Homo sapiens), O75164. AlphaScreen JMJD2A-Tudor / H3K4me3 peptide binding. Potency, µM (titrated, usually from 114 µM), for the others: at the top dose activity change, negative = inhibition, actives largely listed as inhibitors. hit rate 4.4% among 390,000; note: potency is the fitted concentration of half-maximal effect; % is set by controls: 0 for no effect and ±100 for the full control effect; nearly all actives have a fitted effect of over 50% in size
PLK1 PBD inh: qHTS for Inhibitors of PLK1-PDB (polo-like kinase 1 - polo-box domain): Primary Screen; hit rate 2.8% among 360,000; Plk1 PBD binding of FITC phosphopeptide, fluorescence polarization; Potency, µM, for inactives: max response, negative = inhibition, usual class: inhibitors; AID 720504, 2013; note: potency is the fitted concentration of half-maximal effect; series mostly up to about 57 µM; % is set by controls: 0 for no effect and ±100 for the full control effect; nearly all actives have a fitted effect of over 65% in size
HP1b chromo inh: HTS for Inhibitors of HP1-beta Chromodomain Interactions with Methylated Histone Tails | AlphaScreen HP1-beta / biotin-H3K9me3 peptide binding | Chromobox protein homolog 1 (Homo sapiens), P83916 | hit rate 0.56% among 390,000 | Potency, µM (series often up to 114 µM), for inactives: at the top dose activity change, negative = inhibition, actives largely listed as inhibitors; note: potency is the fitted concentration of half-maximal effect; nearly all actives have a fitted effect of over 70% in size
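Compound inhibition of the preformed complex between 50 nM HP1-beta and 50 nM biotinylated H3K9me3 peptide was read by AlphaScreen. Buffer was PBS pH 7.4 with 0.01% Tween-20. Incubations ran 30 min at room temperature, with 10 ug/mL donor/acceptor beads.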
Active calls of the source: *; ? = inconclusive; nt = not tested or not shown; ! = not active in a repeat; [ ] = dose if it differs, or a comment. Unless noted, calls come from the whole dose curve; as a rule, active = well fitted curve in the direction sought with a large enough effect; inconclusive = small, poorly fitted or top-dose-only effect, or another doubt; inactive = no such curve, though single readings can be large; an effect the other way counts as inactive or inconclusive.

SMILES	PI5P4Ka inh	BAZ2B inh	GCN5L2 inh	JMJD2A Tudor inh	PLK1 PBD inh	HP1b chromo inh
COc1ccc(OCC#CCNC(C)(C)C)cc1	1	56µM*	-3%	40µM*	-10%	?
COc1cc(NC(=O)CSc2nc3c(c(=O)n(C)c(=O)n3C)n2C)cc(OC)c1	-6	1%	-4%	11%	4%	44%
O=C(CNC(=O)C1CCCCC1)OC(C(=O)Nc1cc(C(F)(F)F)ccc1Cl)c1ccccc1 (centres undefined)	nt	nt	nt	-19%	nt	nt
COc1cc(C=O)ccc1Oc1ccc(S(=O)(=O)N2CCOCC2)cc1[N+](=O)[O-]	-6	nt	-4%	-29%	1%	-5%
CCOC(=O)c1ccc(NS(=O)(=O)c2cn(C)c(C)n2)cc1	nt	0%	-8%	-18%	nt	22%[57 µM]
Cc1ccc(C)c(S(=O)(=O)NCCC(=O)N2CCCC(C(N)=O)C2)c1 (centres undefined)	-2	1%	1%	-12%	-7%	27%
CCOc1ccc(NCc2cccn2-c2nnc(N3CCC(C(=O)NCCCN4CC(C)CC(C)C4)CC3)s2)cc1 (centres undefined)	-1	?	-4%	40µM*	-13%	?
Cc1cc(CNCCN(C)C)c(C)n1-c1cc(S(=O)(=O)N2CCOCC2)ccc1N1CCCC1	-5	nt	nt	8.9µM*	-6%	-14%
COc1ccc(C(=O)N2CCN(C)C(=O)[C@@H]2C)cc1OC1CCN(C(C)=O)CC1	6	-4%	-13%	-16%	-2%	24%
NNC(=O)c1cc(O)c(O)c(O)c1	-17	18µM*	-3%	1.8µM*	?	45µM*
O=C(CSc1ccc(Cl)cc1)NC(=O)NCc1ccco1	-27	?	-12%	-1%	3µM*	39%
C[N+]1(CCC(=O)c2ccccc2)CCCCC1	3	-2%	-12%	?	12µM*	?
COC(=O)CCN(C(=O)c1ccc(N2CCCCC2)c([N+](=O)[O-])c1)c1ccccn1	0	-37%	0%	-35%	-4%	-10%
CCOc1c(C)cc(-c2ncccc2O)cc1C	nt	-1%	-3%	89µM*!	-8%	25%
CCc1ccc(N2C(=O)CC(N3CCN(Cc4ccc5c(c4)OCO5)CC3)C2=O)cc1 (centres undefined)	1	-21%	-2%	-17%	5%	46%
COc1ccc(N2CCN(CC(O)COCCOc3ccc(Br)cc3)CC2)cc1 (centres undefined)	0	45µM*	-4%	-20%	7%	10%
COc1ccc2sc(-c3ccccc3OC)c(-c3ccc(OCCN(C)C)cc3)c2c1	38	nt	-4%	50µM*	-10%	-35%
CCn1cc(C(=O)NCCCN(CC(C)C)CC(C)C)c(=O)c2cc(S(=O)(=O)N(C)C3CCCCC3)ccc21	-12	-17%	-4%	-22%	-2%	37%
Cc1ccc(C2C(C#N)=C(N)Oc3n[nH]c(-c4ccccc4)c32)o1 (centres undefined)	-67*	?	-3%	16µM*	3.4µM*	?
CC1CCC(NC(=O)CNC(=O)Cc2cccc3ccccc23)CC1 (centres undefined)	-9	2%	-15%	?	24µM*	-3%
O=C(O)c1ccccc1C(=O)c1ccc(N2CCCC2)c([N+](=O)[O-])c1	10	-14%	-19%	-16%[11.4 µM]	-8%	27%
COc1ccc(S(=O)(=O)Nc2cccc3ccc(O)cc23)cc1	2	nt	nt	-13%	-2%	4%
Cc1nn(C)cc1S(=O)(=O)N1CCN(Cc2ccc(F)cc2Cl)CC1	-4	3%	-4%	-28%	?	-7%
Cc1nc(C)c(-c2ccc(SCc3ccc([N+](=O)[O-])cc3)nn2)s1	4	?	-3%	-27%	?	18%
O=[N+]([O-])c1ccc(OCCCCN2CCCCC2)cc1	3	0%	-12%	4%	-5%	31%
SMILES	PI5P4Ka inh	BAZ2B inh	GCN5L2 inh	JMJD2A Tudor inh	PLK1 PBD inh	HP1b chromo inh
Cc1ccc(C(=O)NCCCNC(=O)c2ccccn2)cc1	1	-14%	-7%	-12%	0%	25%
Cc1ccc2nc(CSc3nnc(NC(=O)COc4ccccc4)s3)cc(=O)n2c1	nt	5%	9%	-10%	nt	30%[57 µM]
COC(=O)c1nc(NC2=NCCCCC2)n[nH]1	0	1%	-1%	79µM*	?	-15%
Cc1cccc(-n2cc(CN(C)Cc3nccn3C)c(-c3cccc(F)c3)n2)c1	10	?	-4%	40µM*	-12%	?
CCCCc1nc(SCc2ccc([N+](=O)[O-])cc2)n[nH]1	-8	-2%	-5%	-6%	-6%	44%
Cc1ccc(C)c(N2CCN(C(=O)c3ccc(CS(=O)(=O)c4ccccc4C)o3)CC2)c1	nt	-10%	-21%	-31%	-7%	15%
C(=N\c1nccs1)/Nc1nccs1	1	79µM*	-6%	35µM*	-10%	-77%
Cc1cccc(C)c1Nc1c(-c2ccccc2F)nc2cccc(C)n12	nt	?	0%	50µM*	nt	?
COc1ccc2[nH]c(C)c(CCNC(=S)Nc3cccc(C)c3C)c2c1	0	35µM*	-7%	56µM*	0%	?
O=C(O)C1=C[C@@H](c2ccc(F)cc2)C[C@@H](OCCCCO)O1	-1	79µM*	43%	?	-18%	21%
OC1(c2ccc(Cl)c(Cl)c2)C[n+]2ccccc2N1Cc1ccccc1 (centres undefined)	-29	-11%	-2%	-5%	-6%	7%
CCC(C)[C@H]1CNCCN1CCC12CC3CC(CC(C3)C1)C2 (some centres undefined)	2	-10%	-7%	-31%	-1%	-2%
O=C(CCNC(=O)c1ccccc1)NCCCc1ccccc1	8	-5%	-7%	-10%	-3%	34%
Cc1cccc(NC(=O)CNC(=O)CSc2ncccn2)c1C	8	nt	-5%	3%	4%	30%
Cn1cccc1/C=N/N1CCN(Cc2ccc(Cl)cc2)CC1	1	32µM*	-9%	50µM*	-11%	40µM*
